The assay deals with Eukaryotic translation initiation factor 3 subunit I (UniProt P40217). The assay can be described thus: cross-link between two proteins; cross-linking mass spectrometry.
Sequence of Eukaryotic translation initiation factor 3 subunit I (P40217 whole entry): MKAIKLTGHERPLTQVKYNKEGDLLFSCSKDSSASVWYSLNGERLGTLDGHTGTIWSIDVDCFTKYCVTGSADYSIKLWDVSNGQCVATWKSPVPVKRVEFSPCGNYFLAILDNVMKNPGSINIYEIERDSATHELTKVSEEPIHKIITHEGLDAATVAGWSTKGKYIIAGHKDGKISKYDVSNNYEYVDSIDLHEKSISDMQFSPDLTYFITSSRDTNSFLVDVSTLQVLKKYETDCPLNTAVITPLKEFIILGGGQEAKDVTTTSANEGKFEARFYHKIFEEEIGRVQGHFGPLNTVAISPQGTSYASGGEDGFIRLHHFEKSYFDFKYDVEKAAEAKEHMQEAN

Sequence of Eukaryotic translation initiation factor 3 subunit A, P38249 (P38249 whole entry): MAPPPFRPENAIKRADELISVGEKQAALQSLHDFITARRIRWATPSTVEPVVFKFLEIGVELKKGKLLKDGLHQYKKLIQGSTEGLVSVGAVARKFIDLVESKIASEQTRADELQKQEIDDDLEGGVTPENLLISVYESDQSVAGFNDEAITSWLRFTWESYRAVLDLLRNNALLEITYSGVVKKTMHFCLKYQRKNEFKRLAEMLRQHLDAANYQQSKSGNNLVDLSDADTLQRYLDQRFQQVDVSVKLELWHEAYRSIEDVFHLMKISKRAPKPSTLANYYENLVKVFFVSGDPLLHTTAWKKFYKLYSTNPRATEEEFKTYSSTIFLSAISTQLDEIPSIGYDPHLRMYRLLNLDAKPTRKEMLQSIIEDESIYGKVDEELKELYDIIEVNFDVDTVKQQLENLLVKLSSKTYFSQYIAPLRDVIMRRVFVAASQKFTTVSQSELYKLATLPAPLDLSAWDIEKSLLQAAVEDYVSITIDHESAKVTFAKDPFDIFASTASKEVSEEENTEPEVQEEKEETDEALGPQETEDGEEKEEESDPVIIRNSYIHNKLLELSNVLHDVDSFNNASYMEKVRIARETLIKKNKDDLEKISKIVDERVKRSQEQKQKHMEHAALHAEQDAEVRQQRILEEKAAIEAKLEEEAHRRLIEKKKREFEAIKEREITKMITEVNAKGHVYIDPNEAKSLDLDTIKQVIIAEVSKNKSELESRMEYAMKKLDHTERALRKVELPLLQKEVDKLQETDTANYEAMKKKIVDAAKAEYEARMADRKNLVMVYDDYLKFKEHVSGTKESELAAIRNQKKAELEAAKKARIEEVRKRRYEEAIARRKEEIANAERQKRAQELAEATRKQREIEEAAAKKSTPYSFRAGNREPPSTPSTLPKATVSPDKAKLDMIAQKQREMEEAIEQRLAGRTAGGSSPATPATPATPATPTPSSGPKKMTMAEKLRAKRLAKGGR

On to “Eukaryotic translation initiation factor 3 subunit A, P38249”, for which the “listed as a hit” value is given as “yes”.

Source of the values: article PMC4151992.
